Screening results (PubChem)
Shown are actives, neighbours in structure and some others; about 11% of the full set was active somewhere.
FLuc inh: blocks purified firefly luciferase enzyme activity; AID 1347043; Potency, µM (series often up to 115 µM), actives largely listed as inhibitors; hit rate 2.5% among 76,000; purified P. pyralis luciferase, luminescence, biochemical; P08659; also: nearly all actives have a fitted effect of over 65% in size
Target sequence (P08659 whole entry, looked up): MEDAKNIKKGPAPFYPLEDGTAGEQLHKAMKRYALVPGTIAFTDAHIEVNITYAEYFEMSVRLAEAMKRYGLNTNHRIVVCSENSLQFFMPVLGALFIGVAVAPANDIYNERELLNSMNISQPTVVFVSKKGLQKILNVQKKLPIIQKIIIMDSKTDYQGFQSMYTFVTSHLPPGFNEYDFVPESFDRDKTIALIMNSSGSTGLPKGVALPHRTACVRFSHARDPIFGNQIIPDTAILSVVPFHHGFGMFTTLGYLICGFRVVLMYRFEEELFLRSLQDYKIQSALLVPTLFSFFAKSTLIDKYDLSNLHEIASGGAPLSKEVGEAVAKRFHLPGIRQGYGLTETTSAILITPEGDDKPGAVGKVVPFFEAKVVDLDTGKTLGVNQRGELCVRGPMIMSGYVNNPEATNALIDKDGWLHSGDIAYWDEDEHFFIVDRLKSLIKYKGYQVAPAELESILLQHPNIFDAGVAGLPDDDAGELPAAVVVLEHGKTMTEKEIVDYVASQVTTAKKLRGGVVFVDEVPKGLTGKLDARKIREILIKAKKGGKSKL
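FLuc 10nM, D-luciferin 10uM, ATP 10uM, Mg acetate 10mM, Tris acetate pH 7.5, Tween/BSA; cpd qHTS; enzyme added last; CCD luminescence.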
hNpr1 antagonist: antagonists of human natriuretic peptide receptor Npr1; Potency, µM (top dose mostly 46.3 µM), for inactives: at the highest dose activity change, negative = inhibition, most hits filed as inhibitors; AID 1347048; hit rate 1.6% among 76,000; HEK293 hNpr1 GloSensor cGMP, ANP-stimulated luminescence; P16066; calls by dose curve; also: nearly all actives have a fitted effect of over 60% in size
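HEK293 cells stably expressing human Npr1 and cGMP GloSensor pGS-40F, loaded 2 h with 2% GloSensor reagent, given compound 30 min at room temperature. Luminescence read before and 20 min after 0.1 nM hNppA.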
HEK293 tox: cytotoxic compounds in HEK 293 cells; HEK 293 viability, ATP luminescence (CellTiter-Glo), 48-72 h; Potency, µM (titrated, usually from 115 µM), without a hit: top-dose activity change, negative = cytotoxicity, usual class: inhibitors; hit rate 6.6% among 94,000; also: nearly all actives have a fitted effect of over 60% in size
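qHTS cytotoxicity; HEK 293, 250 cells/well; compound pinned; 48 or 72 hr, 37 degree Celsius, 5% CO2, 95% humidity; CellTiter-Glo, 10 min RT; luminescence (ATP).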
3T3 cytotox: NIH 3T3 cell cytotoxicity; NIH 3T3 viability, CellTiter-Glo ATP luminescence, 48-72 h; Potency, µM (highest dose often 96.7 µM), without a hit: at the top dose activity change, negative = cytotoxicity, usual class: inhibitors; hit rate 4.3% among 94,000; also: nearly all actives have a fitted effect of over 55% in size
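Luminescent ATP readout (CellTiter-Glo, 10 min RT) after 48 or 72 hr compound exposure of NIH 3T3 cells seeded at 400 cells/well in 1536-well format; quantitative HTS.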
Active calls of the source: *; i = inactive; ? = inconclusive; . = not tested or not shown; ! = not confirmed by another sample; [ ] = dose if it differs, or a comment. Unless noted, calls follow the shape of the dose curve; as a rule, active = well fitted curve in the direction sought with a large enough effect; inconclusive = small, poorly fitted or top-dose-only effect, or another doubt; inactive = no such curve, though single readings can be large; an effect the other way counts as inactive or inconclusive. % is scaled to controls: 0 for no effect and ±100 for the full control effect; potency is read from the fitted curve at half-maximal effect.

SMILES	FLuc inh	hNpr1 antagonist	HEK293 tox	3T3 cytotox
O=S(=O)(c1ccccc1)N1CCC(F)(c2nc(-c3ccncc3)no2)CC1	.	.	32µM*	?
COc1ccc(NC(=O)c2cnc3n[nH]c(-c4ccc(OC)cc4C)c3n2)cc1	i	4%[70.6 µM]	?	45µM*
COc1ccc(C(=O)NC2CCCN(c3cc(-c4ccc(F)cc4)[nH]n3)C2)cc1 (stereo not drawn)	?	-12%	?	?
COc1ccc(C(=O)Nc2ccc3c(N4CCOCC4)ncnc3c2)c(C)c1	?	0%	?	22µM*
O=C(Cc1ccc(Cl)cc1)N1CCC2(CC1)CC(O)CCO2 (stereo not drawn)	?	-1%	2%	-2%
Cn1ccc2c(C(=O)NCc3cnccn3)nc(-c3cccc(N4CCOCC4)c3)cc21	i	5%[70.6 µM]	-21%[172 µM]	?
O=C(Nc1cccc(Cl)c1)C1CCCCN1Cc1ccc(-c2cccs2)cc1 (stereo not drawn)	.	.	28µM*	?
Cc1nn(-c2ccccc2)c2c1C(C)N(C1CCCN([S+](=O)([O-])c3cccc(C(F)(F)F)c3)C1)C2=O (stereo not drawn)	.	.	?	-29%
O=C1CO[C@H]2CCN(Cc3cccc(OC(F)(F)F)c3)CC[C@@H]2N1Cc1ccccc1	i	-2%	50µM*	?
OCC1CN(c2ccncn2)CC12CCN(Cc1ccc(F)c(F)c1)CC2 (stereo not drawn)	i	-14%	?	?
O=C(O)c1ccc(-c2cccc(C(F)(F)F)c2)cc1	.	.	-15%[172 µM]	-11%[138 µM]
Cc1cc(F)ccc1OC1CN(C(=O)c2ccccc2)C1	18µM*	-13%[70.6 µM]	?	?
CC(=O)Nc1ccc(CN2CC(Oc3ccc(F)c(F)c3)C2)cc1	.	.	-20%	-19%
N#Cc1cccc(C(=O)N2CCNc3cnc(Nc4cccc(F)c4)nc3C2)c1	i	28µM*	?	?
Cc1ccc(Nc2ccnc(N3CCC(C(=O)NCc4ccc5c(c4)OCO5)CC3)n2)cc1	.	.	?	18µM*
O=C(NCc1ccc2c(c1)OCO2)c1cnc2c(c1)N(C(=O)CCc1ccccc1)CCC2	i	4%	?	?
COc1ccc(NC(=O)N2CCCC(Cn3cnc4cccnc43)C2)cc1OC (stereo not drawn)	i	-11%	-12%	-20%
Cc1cccc(OCCc2noc(C3CN(C(=O)c4cnccc4C)C3)n2)c1	i	3%	?	-24%
O=C(NCc1cc2n(n1)CCN(C1CCCCC1)C2)c1cnn2ccccc12	i	-2%	?	?
Cc1ccc(C2Cn3nnc(C(=O)N4CCC(C(=O)NCC(C)C)CC4)c3CO2)cc1 (stereo not drawn)	22µM*	1%	0%	-14%
COCCn1c(C)cnc1CC1CCCN(S(=O)(=O)c2cccc(OC)c2)C1 (stereo not drawn)	.	.	?	-29%
Cc1ccc(NC(=O)C2CCN(C(=O)c3ncn4c3COC(c3ccc(F)cc3)C4)CC2)cc1Cl (stereo not drawn)	28µM*	-12%	?	?
COc1ccc(C(=O)N[C@H]2C[C@@H](c3nc(-c4ccc(Cl)cc4)no3)N(C)C2)cc1	?	?	56µM*	?
C[S+](=O)([O-])N1CCC(Cn2ccc3c(N4CCOCC4)nc(-c4cccc5[nH]ncc45)cc32)CC1	i	-17%	?	10µM*
Cc1ccccc1C(=O)NC1CCCN(CCn2nc3n(c2=O)CCCC3)C1 (stereo not drawn)	.	.	-4%	-7%
SMILES	FLuc inh	hNpr1 antagonist	HEK293 tox	3T3 cytotox
Cc1ccccc1N(C)C1CN([S+](=O)([O-])c2cccs2)C1	i	-7%[70.6 µM]	79µM*	?
O=C(N[C@@H]1CN(C(=O)Nc2cccc(C(F)(F)F)c2)CCC[C@H]1O)c1ccc(OCc2ccccc2)cc1	i	2%	32µM*	40µM*
CCc1cccc(NC(=O)N2CCCC(c3noc(COc4ccccc4)n3)C2)c1 (stereo not drawn)	i	?	?	32µM*
O=C(NCc1ccccc1Cl)C1CCN(c2cnc3nccnc3c2)CC1	i	4%	-1%	i
O=C(NCc1cccc(Cl)c1)c1cn2cc(-c3ccc(C(F)(F)F)cc3)sc2n1	.	.	45µM*	22µM*
Cc1noc(C)c1-c1cc(-c2ccc(CN(C)C)cc2)cn2cncc12	i	0%[70.6 µM]	?	28µM*
CCCN(C)c1nccnc1OC1CCN(C(=O)CC(C)C)C1 (stereo not drawn)	18µM*	-11%	?	-27%
Cc1ccccc1C(=O)N1CCN(C(=O)c2nnn3c2COC(c2ccccc2)C3)CC1 (stereo not drawn)	i	-20%	?	-7%
CC(NC(=O)c1cc(-c2ccccc2C(F)(F)F)nc2c1cnn2C)C(C)(C)C (stereo not drawn)	.	.	45µM*	?
N#Cc1ccc(C(=O)Nc2cccc(-c3nnc4n3CCCC4)c2)cc1	i	0%	?	-1%
Cc1nn2c(c1-c1ccnn1C(C)C)N(Cc1ccc3c(c1)CCO3)CCC2	i	-2%[70.6 µM]	?	32µM*
COc1ccccc1CNc1ncnc2c1CN(C1CCCNCC1)C(=O)CN2C (stereo not drawn)	.	.	2%	i
CC1(COc2ccc3[nH]ccc3c2)COc2ccc(C(=O)NCC3CCOCC3)cc2N1 (stereo not drawn)	i	-4%[70.6 µM]	?	-17%[138 µM]
Cc1ccc(C(=O)N2CCC(n3cc(-c4nc(-c5ccccc5)no4)nn3)C2)cc1C (stereo not drawn)	32µM*	2µM*	45µM*	?
CSc1cccc(NC(=O)C2CCN(c3cnc4nc(C)c(C)nc4c3)CC2)c1	?	3%	?	-12%
O=C(CCC[C@H]1NC[C@@H]2C[C@H]1CN(Cc1ccccc1)C2)N1CCN(c2ncccn2)CC1	i	-1%	3%	-1%
O=C(NCc1nnc2cc(-c3nc(C4CC4)no3)ccn12)c1c(F)cccc1F	i	2%	35µM*	?
CCS[C@H]1CCN2C(=O)c3cc(-c4ccc(F)cc4F)ccc3NC(=O)[C@H]12	i	?	56µM*	?
CC1Oc2ccc(NC(=O)c3ccccc3F)cc2CN(CCOc2ccccc2)C1=O (stereo not drawn)	i	-19%	?	?
CCC(=O)Nc1ccc(-c2c(-c3cc(OC)cc(OC)c3)nn(-c3ccc(C)cc3)c2OC(C)=O)cc1	i	-21%	?	-22%
CN1CCC(N[C@H]2C[C@@H](Cc3cc(C(C)(C)C)on3)C2(C)C)CC1	i	2%[70.6 µM]	28µM*	50µM*
O=C(NCCC1CCCCC1)C1CCCN(Cc2cccc(-c3ccsc3)c2)C1 (stereo not drawn)	.	.	45µM*	?
CN(C)c1ccc2ncc(Nc3ccccc3Cl)n2n1	i	-1%[70.6 µM]	?	32µM*
O=C(Nc1cc(C2CC2)nn1-c1ccccc1)C1CC1	.	.	i	-9%[138 µM]
COc1ccc(OCc2nc3c(n2Cc2ccccc2)C(=O)N(CC2CC2)CCN3)cc1OC	i	-4%	?	?
